Experimental data taken from publication PMC5540273 (PLoS ONE, 2017).
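Note: KINOMEscan kinase panel screen.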

What follows are compounds tested on ROCK1. Conditions: concentration: 1 μM, replicates: in singlicate; n = 1.
In the case of `Cc1ccc(Nc2ccnc(Nc3ccc(C)c(F)c3)n2)cc1O.Cl` [GW582868], the “%Inh” value was 22%.
For `O=C(Nc1c(F)cccc1F)c1cc(C(=O)c2ccccc2F)c[nH]1` [GSK1326180], the “%Inh” value was 0%.
For `COc1cccc(CC(=O)N2CCc3cc(-c4cn(C)c5ncnc(N)c45)ccc32)c1` [GSK2608899], the “%Inh” value was 23%.
`Cl.N#CCc1ccc(Nc2nccc(Nc3ccc(Oc4ccccc4)cc3)n2)cc1` [GW639905] was tested, and the “%Inh” value was 31%.
`Nc1ncc(-c2ccc3nccc(-c4ccncc4)c3c2)cc1S(=O)(=O)N1CCCCC1` [GSK1693850] was tested, and the “%Inh” value was 11%.
`COc1cc(Nc2nccc(N3CCC(NS(=O)(=O)c4ccc(NC(C)=O)cc4)CC3)n2)cc(OC)c1OC` [GSK1379825] was tested, and the “%Inh” value was 28%.
`COc1cccc2c(-c3ccncc3)c(-c3ccc(F)cc3)nn12` [GW468513] was tested, and the “%Inh” value was 0%.
`CCn1cnc2c(NCc3ccccc3)ncnc21` [SKF-96418] was tested, and the “%Inh” value was 56%.
With `COc1cccc(-c2nc(-c3ccccc3)[nH]c2-c2ccncc2)c1` [SB-610250] the “%Inh” value was 24%.
For `COc1cc(Nc2ccnc3cc(-c4ccncc4)ccc23)cc(OC)c1OC.Cl` [GW494610], the “%Inh” value was 31%.
In the case of `O=C(O)C(F)(F)F.O=c1[nH]ccc2nc(N[C@@H]3CCNC3)nc(Nc3ccc4c(c3)S(=O)(=O)CC4)c12` [GSK2181306], the “%Inh” value was 99.7%.
`CN(C)c1ncnc2nc[nH]c12` [SKF-31736] was tested, and the “%Inh” value was 58%.
In the case of `O=C(Nc1n[nH]c2nc(-c3ccccc3O)ccc12)C1CC1` [SB-711880], the “%Inh” value was 0%.
`CCNc1nccc(-c2c(-c3ccc(F)cc3)ncn2C2CCN(C)CC2)n1` was tested, and the “%Inh” value was 0%.
With `O=C(O)C(F)(F)F.O=c1[nH]ccc2nc(N[C@@H]3CCNC3)nc(Nc3cc(Cl)cc(Cl)c3)c12` [GSK2188764] the “%Inh” value was 99.5%.
With `COC(=O)Nc1nc2cc(Oc3ccc(NC(=O)Nc4cccc(SC)c4)cc3)ccc2[nH]1.Cl` [GW697999] the “%Inh” value was 82%.
In the case of `Cc1cccc(Nc2nc(N[C@H]3CCCC[C@H]3N)ncc2C(N)=O)c1.Cl` [GSK986310], the “%Inh” value was 85%.
With `COc1cc(Nc2nccc(N3CCC(NC(=O)Nc4ccc5c(c4)OCO5)C3)n2)cc(OC)c1OC` (stereo not shown) [GSK1379766] the “%Inh” value was 25%.
In the case of `CC(C)(C)c1ccc(C(=O)Nc2cn3cc(-n4ccnc4)ccc3n2)cc1`, the “%Inh” value was 0%.
In the case of `CC(C)NCC(Cc1ccccc1)NC(=O)c1cc(Br)c(-c2ccnc3[nH]ccc23)s1.Cl.Cl` (stereo not shown) [GSK1383281], the “%Inh” value was 99.6%.
In the case of `CSc1ccc(NC2=C(c3ccc(Cl)cc3)C(=O)NC2=O)cc1` [SB-317658], the “%Inh” value was 38%.
For `O=C(Nc1n[nH]c2cc(-c3cccs3)ccc12)C1CC1` [SB-731284], the “%Inh” value was 31%.
`O=C(Nc1n[nH]c2nc(-c3cccc(O)c3)ccc12)C1CC1` [SB-711805] was tested, and the “%Inh” value was 2%.
With `Cc1cc(-c2ccnc(Nc3cccc(C#N)c3)n2)cc(C)c1O` [GSK1440913] the “%Inh” value was 0%.
`Cc1ccc(-c2ccc3occ(-c4ccc(S(C)=O)cc4)c3c2)nn1` (stereo not shown) was tested, and the “%Inh” value was 6%.
For `CN(C)CCNS(=O)(=O)c1ccc(-c2ccnc3[nH]ccc23)cc1` [GSK977620], the “%Inh” value was 99.6%.
With `COC(=O)Nc1nc2ccc(Oc3ccc(CC(=O)Nc4cc(C(F)(F)F)ccc4F)cc3)cc2[nH]1` [GW680903] the “%Inh” value was 31%.
For `Cl.Cl.NCC(NC(=O)c1cc(-c2cccnc2)c(-c2ccnc3[nH]ccc23)s1)c1ccccc1` (stereo not shown) [GSK1323434], the “%Inh” value was 99.7%.
`CCn1c(-c2nonc2N)nc2c(-c3ccccc3)ncc(OCCCN)c21.O=C(O)C(F)(F)F.O=C(O)C(F)(F)F` [GSK260205] was tested, and the “%Inh” value was 91.7%.
In the case of `Cc1ccc(NC(=O)c2cccc(N3CCCCC3)c2)cc1-c1ccc(C(=O)NCC2CC2)cc1` [GSK1917008], the “%Inh” value was 2%.
With `CN(c1ccc(NC(=O)N2CCN(CCCN3CCOCC3)CC2)cc1)c1ccnc(Nc2ccc(CS(C)(=O)=O)cc2)n1.Cl` [GW830899] the “%Inh” value was 0%.
In the case of `c1ccc(Oc2ccc(Nc3ccnc4cc(-c5ccc(CN6CCCCC6)o5)ccc34)cc2)nc1` [GW567143], the “%Inh” value was 19%.
`Cc1ccc(NC(=O)c2ccc(Cl)c(Cl)c2)cc1-c1ccc(C(=O)Nc2ccncc2)cc1` [GSK1398460] was tested, and the “%Inh” value was 0%.
`Cc1ccccc1CC(=O)N1CCc2cc(-c3cn(C)c4ncnc(N)c34)ccc21` [GSK2603346] was tested, and the “%Inh” value was 10%.
`CNc1nccc(-c2ccc3c(N)n[nH]c3c2)n1` [GSK2206003] was tested, and the “%Inh” value was 52%.
In the case of `Nc1ncc(-c2cn[nH]c2)c2scc(-c3ccc4c(c3)CCN4C(=O)Cc3ccccc3)c12` [GSK2593067], the “%Inh” value was 41%.
In the case of `COC(=O)Nc1nc2ccc(Oc3ccc(NC(=O)Nc4cc(C(F)(F)F)ccc4F)cc3)cc2[nH]1.Cl` [GW654607], the “%Inh” value was 43%.
